Sfp inh: qHTS Assay for Inhibitors of Bacillus subtilis Sfp phosphopantetheinyl transferase (PPTase); 4'-phosphopantetheinyl transferase ffp (Bacillus subtilis), Q9F4F7; Biochemical Sfp PPTase activity, qHTS; Potency, µM, without a hit: largest response in the series, negative = inhibition, actives largely listed as inhibitors; actives 3.5% (n = 310,000);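 also: the enzyme is Sfp with the accession as filed and its product quenches rhodamine fluorescence; 0% = enzyme reaction without inhibitor and -100% = no enzyme wells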
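Sfp 15 nM + cpd, 15 min RT; start w/ rhodamine-CoA 5 uM, BHQ-2-YbbR 12.5 uM (final); 50 mM Hepes pH 7.6, 10 mM MgCl2, 0.01% NP-40, 0.01% BSA; read 525/598 nm at 0 and 30 min.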
VP16 counter: VP16 counterscreen qHTS for inhibitors of ROR gamma transcriptional activity; Drosophila S2 Gal4-VP16 UAS-luciferase, luminescence, 20 h; Potency, µM (top dose mostly 53.6 µM), for inactives: at the top dose activity, negative = inhibition, most hits filed as inhibitors; actives 3.5% (n = 310,000); AID 2546, 2010;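 also: Gal4-VP16 expression switched on by copper sulfate through the metallothionein promoter; % is scaled to controls: 0 for no effect and ±100 for the full control effect; nearly all actives have a fitted effect of over 50% in size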
PINK1 modulator: A Quantitative High throughput Screen to Identify Chemical Modulators of PINK1 Expression; actives 0.2% (n = 410,000); PINK1 immunofluorescence, high-content cytometry, 24 h; Potency, µM (highest dose often 76.6 µM), for inactives: at the top dose activation (PINK1 increase), actives largely listed as activators; AID 624263, 2012; active = well fitted activation curve with a large enough effect; inconclusive = small, poorly fitted or top-dose-only effect; cell line not stated here; also: % of control where 0% means no effect; nearly all actives have a fitted effect of over 65% in size
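Cells are seeded, rested 12 hours, then given compound at five concentrations or DMSO for 24 hours. After fixation, blocking and antibody staining, PINK1 amount and mitochondrial localization are scored; CCCP serves as control.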
Epigenetic reg: Quantitative High-Throughput Screen for Regulators of Epigenetic Control; murine LDR cells, GFP reporter derepression, 30 h; Potency, µM (titrated, usually from 53.9 µM), inactives show at the top dose GFP activation, most hits filed as activators; actives 0.2% (n = 280,000); also: % of control where 0% means no effect; nearly all actives have a fitted effect of over 60% in size
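Murine LDR cells carrying a silenced, genomically integrated CMV-driven GFP reporter were exposed to compound for 30 hours at 37 C. After PBS washes, GFP-positive cells (20–120 um objects) were counted by laser-scanning microplate cytometry.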
RORgamma inh: qHTS for inhibitors of ROR gamma transcriptional activity. actives 5.4% (n = 310,000). Drosophila S2 Gal4-RORgamma UAS-luciferase reporter, 20 h. Nuclear receptor ROR-gamma (Mus musculus), P51450. Potency, µM (titrated, usually from 53.6 µM), inactives show at the highest dose activity change, negative = inhibition, actives largely listed as inhibitors; also: % is scaled to controls: 0 for no effect and ±100 for the full control effect; nearly all actives have a fitted effect of over 60% in size
Target sequence (P51450 whole entry, looked up, the tested form may be a part): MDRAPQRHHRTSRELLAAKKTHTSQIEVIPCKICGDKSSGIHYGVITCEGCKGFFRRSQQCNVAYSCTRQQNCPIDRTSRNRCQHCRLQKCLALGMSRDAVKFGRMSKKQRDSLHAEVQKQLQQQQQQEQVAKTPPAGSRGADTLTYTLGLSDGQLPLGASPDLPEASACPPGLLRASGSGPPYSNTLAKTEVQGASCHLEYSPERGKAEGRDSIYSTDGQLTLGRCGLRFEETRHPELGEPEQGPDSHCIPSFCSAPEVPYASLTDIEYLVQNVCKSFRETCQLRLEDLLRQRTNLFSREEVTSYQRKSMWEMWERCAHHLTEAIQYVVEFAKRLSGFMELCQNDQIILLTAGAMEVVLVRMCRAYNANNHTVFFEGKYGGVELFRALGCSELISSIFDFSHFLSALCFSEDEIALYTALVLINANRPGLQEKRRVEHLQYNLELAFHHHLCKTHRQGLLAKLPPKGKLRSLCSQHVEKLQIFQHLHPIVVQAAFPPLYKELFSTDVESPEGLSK
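A Gal4/UAS one-hybrid system in insect cells: metallothionein-promoter Gal4–ROR gamma fusion plus Photinus luciferase reporter. Copper sulfate 700 uM final, 20 hr ambient incubation, luminescent detection after 10 min with reagent.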
ClpP mod: qHTS Assay for Activators of ClpP; actives 1.9% (n = 340,000); purified B. subtilis ClpP, FRET peptide cleavage, 20 min; AID 651965, 2013; Potency, µM (highest dose often 57.5 µM), for the others: at the top dose activity change, negative = active; active = well fitted falling curve with a large enough effect; inconclusive = small, poorly fitted or top-dose-only effect; inactive = no such curve, though single readings can be large or run the other way; also: the source files actives as falling curves though it sought activators and does not explain the sign; nearly all actives have a fitted effect of over 65% in size
Target sequence (P80244 whole entry, looked up): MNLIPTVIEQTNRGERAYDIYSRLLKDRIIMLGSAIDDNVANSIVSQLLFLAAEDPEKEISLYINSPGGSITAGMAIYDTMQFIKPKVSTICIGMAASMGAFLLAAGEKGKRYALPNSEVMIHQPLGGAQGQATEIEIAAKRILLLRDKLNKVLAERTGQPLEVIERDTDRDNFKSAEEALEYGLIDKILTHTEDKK
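ClpP 10 microg/mL final, pH 8 Tris/KCl buffer with BSA, glycerol, Tween-20; compound pinned in; FRET-FV substrate; RT 20 min; Ex320/Em430; ΔFRET vs ADEP 5.8 microM, DMSO, no enzyme.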
The depositor's hits bear a star; ? = inconclusive; / = no result given; [ ] = dose if it differs, or a comment. The list is not random: actives were taken first. Their share in the collection is about 8.1%. Unless noted, calls follow the shape of the dose curve; as a rule, active = well fitted curve in the direction sought with a large enough effect; inconclusive = small, poorly fitted or top-dose-only effect, or another doubt; inactive = no such curve, though single readings can be large; an effect the other way counts as inactive or inconclusive. Potency is read from the fitted curve at half-maximal effect.

SMILES | Sfp inh | VP16 counter | PINK1 modulator | Epigenetic reg | RORgamma inh | ClpP mod
O=C(Nc1nc2c(F)cccc2s1)C1CC1 | -12% | ? | -1% | / | 30% | 2%
COc1ccc(CCN2CC(C(=O)N(C)Cc3ccccn3)CCC2=O)cc1 (stereo not drawn) | / | / | 2% | / | / | 0%
COCCNC(=S)Nc1cc2oc3ccccc3c2cc1OC | 9% | 7.1µM* | -2% | / | 5.6µM* | -8%
CCOc1ccc(CNCc2c(C(=O)O)n(Cc3ccccc3C)c3cc(OC)ccc23)cc1OC | / | / | 3% | ? | / | -14%
CCOC(=O)c1sc(N)c(C#N)c1CSc1nnc(C2CC2)n1N | 12% | 1% | 1%[38.3 µM] | 0% | -2% | 0%
Cc1c(NC(=O)c2ccccc2NC(=O)COc2ccccc2)cccc1C(=O)O | -5% | 13µM* | -1% | / | 7.9µM* | 0%
CCOc1ccc(N(CC)C(=O)c2cc3c(s2)-c2ccc(Cl)cc2SC3)cc1 | / | / | 3% | 1% | / | 1%
O=C1/C(=C\c2cc(Br)cc(Br)c2O)SC(=S)N1Cc1ccccc1 | 63µM* | ? | ? | / | 13µM* | 2%
Cc1ccc(C2C(C#N)=C(N)Oc3c2sc2ccccc32)o1 (stereo not drawn) | 56µM* | -3% | / | 3% | 9%[10 µM] | /
NNC(=O)c1ccc2nc(-c3ccc(Br)cc3)cn2c1 | 24% | ? | 3% | 2% | 11µM* | -2%
CCOCCCNC(=S)NCCCNc1nc2ccc(C)cc2cc1C#N | -20% | -2%[10 µM] | / | -1% | 6.3µM* | /
c1ccc(-c2noc(-c3ccc4c(c3)OCO4)n2)nc1 | -1% | 3.2µM* | ? | 5% | 3.2µM* | 0%
CCN(C(=O)COC(=O)/C(=C/c1ccccc1)n1nnnc1C)C1CCCCC1 | / | / | 13% | / | / | -2%
COc1ccc(/C=C2\SC(=S)N(CCC(=O)NC3=NCCS3)C2=O)cc1OC | -5% | ? | 8% | 13% | -43% | -2%
NCCC(=O)N1c2ccccc2Sc2ccc(Cl)cc21 | -4% | 5% | 0% | / | ? | -1%
O=C(Nc1ccc(F)cc1)N1CCOCC1 | 8% | -2% | / | -1% | 3% | 0%
N#Cc1nc(-c2ccc(OCc3ccccc3)cc2)oc1NCc1ccco1 | ? | -4% | 9% | 5% | -12% | 10µM*
COc1ccc(CCNc2nc(-c3ccc(OC)c(OC)c3)cc(C(F)(F)F)n2)cc1OC | / | / | 11% | 5% | / | ?
CN1C(=O)/C(=C2\SC(N)=NC2=O)c2ccccc21 | 56µM* | -3% | 7% | 1% | 8% | 0%
OC(CNc1ccnc2cc(Cl)ccc12)CNC1CCCCC1 (stereo not drawn) | / | / | -1% | / | / | 28µM*
Cc1cc(Cl)ccc1OCC(=O)NC(=S)Nc1ccc(Cl)cn1 | -9% | -6% | 0% | / | 5.6µM* | 5%
CN(Cc1cnc2ccccn12)C(=O)c1cc(NC(=O)c2ccccc2)cc2ncn(C3CCCC3)c12 | / | / | 1% | / | / | /
FC(F)(F)c1cc(-c2ccco2)nc(NCc2ccccc2)n1 | 20µM* | 9% | 5% | -1% | 12% | ?
CC1(C)CC(=O)C/C(=N\NC(=S)NCc2ccccc2)C1 | -15% | ? | 1% | -4% | 14µM* | 0%
O=C(NCc1cccnc1)C(=O)Nc1nc(C23CC4CC(CC(C4)C2)C3)cs1 | 3% | -3% | 2% | 1% | ? | /
SMILES | Sfp inh | VP16 counter | PINK1 modulator | Epigenetic reg | RORgamma inh | ClpP mod
C[C@@H]1CN(Cc2ccc3c(c2)CN(Cc2cccc4c2OCO4)CCO3)C[C@H](C)O1 | / | / | 0% | / | / | /
CS(=O)(=O)c1nc(-c2cccs2)cc(C(F)(F)F)n1 | -23% | 4.5µM* | / | 0% | 2µM* | /
Clc1ccc(-c2nc3ccccn3c2Nc2ccc3c(c2)OCCO3)s1 | / | / | 3% | 5% | / | -21%
C=C(C)Cn1cnc2cc(C)c(C)cc21 | 21% | -2% | 2% | 0% | 11µM* | -1%
COc1ccc(S(=O)(=O)N2CCC(n3c(C)nc4cccnc43)CC2)cc1Cl | / | / | 1% | -4% | / | 0%
CCSC1=NC2(CCN(C(=O)NC3CCCCC3)CC2)N=C1c1ccc(C)c(C)c1 | / | / | 3% | 0% | / | 1%
O=c1cc(CN2CCN(C/C=C/c3ccccc3)CC2)c2cc(O)c(-c3ccccc3)cc2o1 | 20% | -24% | ? | -6% | 8% | -2%
Cn1cccc1C(=O)N/N=C/c1c(Cl)cccc1Cl | 15% | 1% | 0% | / | -20% | -1%
O=C(N/N=C/c1ccccc1C(=O)O)c1ccccc1Br | 11% | 9% | -1% | -2% | 17% | /
C[C@@H](C(=O)Nc1ccc(SC(F)F)cc1)N1C(=O)C2CCCCC2C1=O (stereo partly drawn) | / | / | 2% | / | / | 2%
CCN(CC)CCCNc1nc(CN2CCOCC2)nc2sc3c(c12)CCC3 | 12% | -2% | -1% | -2% | -6% | /
COc1ccccc1CCNC(=O)C1CCC(=O)N(Cc2ccccc2OC)C1 (stereo not drawn) | 12% | -1% | 0% | / | -19% | 0%
O=C(/C=C/c1ccc(Cl)cc1)Nc1nc(-c2cccs2)ns1 | / | / | 1% | 0% | / | ?
Cc1ncc(CCl)c2c1OC(C)(C)OC2 | 45µM* | -15% | -1% | -2% | 32% | ?
Cc1ccc(-c2csc(-c3cc4c([nH]c3=O)CC(c3ccccc3)CC4=O)n2)cc1 (stereo not drawn) | / | / | 10% | ? | / | -8%
N#C/C(=C/c1ccc(Br)o1)C(N)=O | 7% | -15% | 5% | -1% | 13% | 0%

Screening data deposited in PubChem BioAssay by National Center for Advancing Translational Sciences (NCATS).
